The source made the active and inactive calls.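 The calls were made as follows, unless noted: active = inhibition above 20% together with a positive visual image hit; inconclusive = visual image hit but inhibition not above 20%; inactive = no visual image hit.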 Where a SMILES comes first, the peptide text is derived from it. The star is where a group is joined. Boc = CC(C)(C)OC(=O)*
Legend:
[1] = inhibitors of TNFa-induced NFkB p65 translocation, primary screen, imaging, HUVEC, MLSMR starter and 10KST1 sets (AID 438); settings: HUVEC TNFa-induced p65 nuclear translocation; cell count: measured here: nuclei count (cytotoxicity indicator), at 2.08 µM; inhibition: at 2 µM, stronger effect = higher value, 0% TNFa-plus-vehicle, 100% no-TNFa wells;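 also: compound added about 3h40 before a 20 min TNFalpha stimulation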;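 as to inhibition: signal is the nuclear over cytoplasmic p65 intensity ratio per well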
[2] = reduction of polyQ htt aggregates in cells – imaging, exon1htt(103Q)mCFP cells, high-content imaging, primary screen (AID 483;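 active = visual image review flags a hit and inhibition of aggregation exceeds 20%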;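 also: compound exposure lasted 3 days before fixation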;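 as to nuclei count: percent of the per-plate median nuclei count of sample wells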); settings: exon1htt(103Q)mCFP cell line, aggregate imaging, at 2 µM; inhibition of aggregation: stronger effect = higher value; nuclei count: measured here: cell count, toxicity
[3] = endothelial E-selectin expression blockers – imaging, HUVEC, immunofluorescence, MLSMR starter and 10KST1 sets, primary screen (AID 487;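 active = visually confirmed hit in the image check and inhibition above 20%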;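 as to inhibition: signal is fraction of cell area covered by stained E-selectin grains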;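 as to nuclei count: 100% = median nuclei count of all wells on the same plate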); settings: HUVEC TNFalpha-induced E-selectin immunofluorescence imaging, at 2 µM; inhibition: stronger effect = higher value; nuclei count: measured here: cell number, toxicity
[4] = target: Voltage-gated potassium channel subunit beta-2 (Rattus norvegicus) (UniProt P62483); experiment: inhibitors of rat Kvbeta2 reductase activity – biochemical, NADPH fluorescence, primary screen (AID 622;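 active = fluorescence slope higher than the sample average by over 3 SD, cut at about -0.22 in these data, passing the limit was not always enough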;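 also: slope of raw intensity against log time taken from 70 to 1610 s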); settings: recombinant KvBeta, 4-cyanobenzaldehyde reduction, at 10 µM, stronger effect = higher value
Voltage-gated potassium channel subunit beta-2 (Rattus norvegicus), sequence (P62483 whole entry, looked up): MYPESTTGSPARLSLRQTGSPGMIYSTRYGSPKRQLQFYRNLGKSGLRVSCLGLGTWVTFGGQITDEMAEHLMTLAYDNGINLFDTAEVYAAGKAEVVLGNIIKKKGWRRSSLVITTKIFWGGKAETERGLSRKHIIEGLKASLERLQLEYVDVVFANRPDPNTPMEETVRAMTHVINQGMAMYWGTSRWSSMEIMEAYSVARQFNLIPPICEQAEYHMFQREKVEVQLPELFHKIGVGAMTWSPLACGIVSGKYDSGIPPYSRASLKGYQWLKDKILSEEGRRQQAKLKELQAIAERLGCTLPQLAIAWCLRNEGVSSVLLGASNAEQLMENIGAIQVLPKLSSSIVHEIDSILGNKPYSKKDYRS

[5] = target: Voltage-gated potassium channel subunit beta-2 (Rattus norvegicus) (UniProt P62483); experiment: enhancers of rat Kvbeta2 NADPH turnover – biochemical, NADPH fluorescence, primary screen (AID 623;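 active = NADPH fluorescence slope more negative than the mean of all samples by about 3 SD, 99.7% confidence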;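 also: fluorescence intensity change per second fitted from 20 to 320 s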); settings: Recombinant KvBeta, NADPH fluorescence decrease slope, 10 min; at 10 µM; stronger effect = lower value
[6] = target: Alpha-2C adrenergic receptor (Homo sapiens) (UniProt P18825); experiment: compounds altering alpha2C-coupled GIRK flux – cell-based, HEK293 alpha2C/GIRK1/2, thallium flux, primary screen (AID 624;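 active = fluorescence slope after compound addition differing from the mean of all screened samples at 99.7% confidence, in either direction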;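 also: slope of fluorescence ratio to pre-addition baseline per second over 15 to 24 s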); settings: thallium flux BTC fluorescence, at 10 µM, actives lie on both sides
Alpha-2C adrenergic receptor (Homo sapiens), sequence (P18825 whole entry, looked up): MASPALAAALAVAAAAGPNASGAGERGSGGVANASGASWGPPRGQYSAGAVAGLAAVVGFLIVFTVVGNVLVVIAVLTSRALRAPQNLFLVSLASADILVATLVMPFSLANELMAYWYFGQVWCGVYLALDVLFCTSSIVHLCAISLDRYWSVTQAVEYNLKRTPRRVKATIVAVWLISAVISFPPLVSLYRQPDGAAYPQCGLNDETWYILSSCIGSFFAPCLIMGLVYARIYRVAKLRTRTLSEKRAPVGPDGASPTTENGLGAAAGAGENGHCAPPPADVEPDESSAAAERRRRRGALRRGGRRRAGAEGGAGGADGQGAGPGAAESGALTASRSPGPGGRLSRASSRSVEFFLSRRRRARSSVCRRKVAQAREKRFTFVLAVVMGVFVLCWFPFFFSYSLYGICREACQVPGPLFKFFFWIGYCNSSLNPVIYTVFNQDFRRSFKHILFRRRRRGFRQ

[7] = blockers of RIG-like receptor reporter activation – cell-based, Sendai virus stimulus, luciferase, 10K MLSCN set, TLR/RLR signaling modifier project, primary screen (AID 602276;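 active = inhibition at or above 50% at 10 µM; inactive = inhibition below 50%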;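 also: firefly luciferase from ISG56 promoter only with Renilla not read in this screen; 0% = Sendai virus plus DMSO and 100% = medium plus DMSO without virus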); settings: HEK293 RL24 IRF3 luciferase reporter, at 10 µM, stronger effect = higher value
[8] = TLR3 IRF3 reporter activation blockers – cell-based, poly I:C stimulus, luciferase, 10K MLSCN set, primary screen (AID 602277;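 active = inhibition of the reporter signal at or above 50%; inactive = inhibition below 50%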); settings: HEK293-TLR3 RL24 IRF3 luciferase reporter, at 10 µM, stronger effect = higher value

SMILES	cell count [1]	inhibition [1]	inhibition of aggregation [2]	nuclei count [2] [%]	inhibition [3]	nuclei count [3] [%]	fluorescence slope [4]	NADPH fluorescence slope [5]	slope [6]	inhibition [7]	inhibition [8]
Cc1cc(C)nc(Sc2ccc3nnc(C(F)(F)C(F)(F)C(F)(F)F)n3n2)n1	564	-21.1% (inactive)	-9.9% (inactive)	115	4.1% (inactive)	99.7	-0.495 (inactive)	-3.3e-05 (inactive)	0.00541 (inactive)	-0.722% (inactive)	24.8% (inactive)
O=C(CN1C(=O)CCS(=O)(=O)c2ccccc21)NCc1ccc(F)cc1	529	-7.7% (inactive)	13.4% (inactive)	95.8	-92.3% (inactive)	124	-0.395 (inactive)	-7.6e-05 (inactive)	0.00557 (inactive)	15.3% (inactive)	8.14% (inactive)
O=C(COC(=O)C12CC3CC(CC(C3)C1)C2)NCc1ccco1	661	3.4% (inactive)	-6.5% (inactive)	109	-28.3% (inactive)	113	-0.561 (inactive)	7.7e-06 (inactive)	0.00593 (inactive)	11.1% (inactive)	31.8% (inactive)
O=c1c2ccccc2nc(SCc2cccc(F)c2)n1Cc1ccco1	361	-3.4% (inactive)	4.4% (inactive)	87.4	-37.1% (inactive)	91.3	-0.37 (inactive)	2.5e-05 (inactive)	0.0116 (inactive)	9.34% (inactive)	4.77% (inactive)
CCOC(=O)N1CCN(CC(O)COc2ccccc2C(C)CC)CC1 (configuration not stated)	631	-12.4% (inactive)	0.6% (inactive)	100	-35.9% (inactive)	122	-0.612 (inactive)	-1.6e-05 (inactive)	0.00663 (inactive)	10.8% (inactive)	35.4% (inactive)
CCC1Oc2ccc(C)cc2N(CC(=O)NCCCN2CCCCC2CC)C1=O (configuration not stated)	651	-3.9% (inactive)	26.7% (inactive)	109	-34.9% (inactive)	101	-0.41 (inactive)	2.7e-05 (inactive)	0.0055 (inactive)	16.8% (inactive)	38.8% (inactive)
O=C(Cn1cnc2ccccc2c1=O)NCCC(=O)N1CCN(c2ccccc2)CC1	383	-10.7% (inactive)	8.8% (inactive)	99.4	12.8% (inactive)	95.3	-0.405 (inactive)	-9.9e-05 (inactive)	0.0056 (inactive)	15.8% (inactive)	23.6% (inactive)
Cc1noc(C)c1COC(=O)c1ccccc1Oc1ccccc1	583	-25.6% (inactive)	-12% (inactive)	106	-22.7% (inactive)	146	-0.627 (inactive)	-3.8e-07 (inactive)	0.00533 (inactive)	4.67% (inactive)	22.4% (inactive)
Cc1cccc(NC(=O)CS(=O)(=O)c2cn(C)c3ccccc23)c1	628	2.4% (inactive)	4.8% (inactive)	99.7	-12.5% (inactive)	103	-0.521 (inactive)	2.1e-06 (inactive)	0.00711 (inactive)	7.93% (inactive)	22.7% (inactive)
CCOc1ccccc1C(=O)Nc1cc(=O)n(C)c(=O)n1C	651	-0.8% (inactive)	6.8% (inactive)	95.8	31% (inactive)	98.4	-0.416 (inactive)	-4.9e-05 (inactive)	0.00585 (inactive)	14.8% (inactive)	39.7% (inactive)
Cc1nnc2n(-c3ccc(Cl)cc3)c(=O)c3c4c(sc3n12)CN(C)CC4	386	-5.7% (inactive)	8.9% (inactive)	93.3	22% (inactive)	89.5	-0.477 (inactive)	-0.000149 (inactive)	0.00624 (inactive)	-17.3% (inactive)	-5.51% (inactive)
COc1cccc(Cn2c(-c3nonc3N)nc3ccccc32)c1	306	-4.8% (inactive)	-97% (inactive)	1.8	-97% (inactive)	113	-0.556 (inactive)	-8.2e-05 (inactive)	0.00614 (inactive)	7.76% (inactive)	57.2% (active)
O=C(NCCCN1CCOCC1)c1ccc(CS(=O)(=O)c2c(Cl)cccc2Cl)o1	440	0.9% (inactive)	-10.5% (inactive)	98.2	-46.8% (inactive)	103	-0.458 (inactive)	2.8e-05 (inactive)	0.00463 (inactive)	-8.21% (inactive)	6.97% (inactive)
COc1ccc(C(=O)CSc2nnc(C3CCCCC3)n2N)c(OC)c1	419	-11.9% (inactive)	24.4% (inactive)	97.2	99.1% (active)	89.1	-0.612 (inactive)	-2e-05 (inactive)	0.00551 (inactive)	10.3% (inactive)	11.5% (inactive)
CCc1ccccc1NC(=O)c1ccoc1C	399	2.4% (inactive)	0.7% (inactive)	97.9	-12.3% (inactive)	99.5	-0.493 (inactive)	-5.8e-05 (inactive)	0.00456 (inactive)	13.9% (inactive)	17.6% (inactive)
CC1CCCCN1CCNS(=O)(=O)c1ccc2c(c1)oc(=O)n2C (configuration not stated)	248	0.3% (inactive)	4.6% (inactive)	89.3	18.9% (inactive)	88.9	-0.424 (inactive)	-6.8e-05 (inactive)	0.00417 (inactive)	15.8% (inactive)	18.5% (inactive)
C=CCOc1ccc(/C=N/n2cncn2)cc1OC	517	-8.8% (inactive)	23.9% (inactive)	76.3	-39.8% (inactive)	81.6	-0.58 (inactive)	2.1e-05 (inactive)	0.00496 (inactive)	-10.2% (inactive)	5.53% (inactive)
CC(C)(C)OC(=O)N1CCCC1C(=O)NC(Cc1ccccc1)C(=O)O (stereo not drawn) (Boc-Pro-Phe-OH; configuration not given here)	431	1% (inactive)	4.3% (inactive)	99.5	21.6% (inactive)	101	-0.607 (inactive)	1.1e-05 (inactive)	0.00669 (inactive)	12.2% (inactive)	17.2% (inactive)
COc1ccc(-c2nc(CSCC(=O)NCc3ccc4c(c3)OCO4)c(C)o2)cc1OC	477	-3.3% (inactive)	16.1% (inactive)	104	-83% (inactive)	114	-0.43 (inactive)	-5.4e-05 (inactive)	0.00553 (inactive)	9.89% (inactive)	20.1% (inactive)
COc1ccc2c(CC(=O)Nc3nnc(C4CC4)s3)coc2c1	286	-15.7% (inactive)	7.5% (inactive)	105	-13.2% (inactive)	111	-0.482 (inactive)	-0.000211 (inactive)	0.00533 (inactive)	9.99% (inactive)	14.7% (inactive)
CCOC(=O)c1oc2ccccc2c1CSc1nnnn1-c1ccc(C)cc1	371	-3.4% (inactive)	8.2% (inactive)	88.1	-60.7% (inactive)	106	-0.613 (inactive)	-2.5e-05 (inactive)	0.00768 (inactive)	-16.8% (inactive)	1.2% (inactive)
CN(Cc1nc(-c2ccncc2)no1)S(=O)(=O)c1ccccc1	560	0.6% (inactive)	-16.9% (inactive)	103	-18.6% (inactive)	104	-0.654 (inactive)	-4.4e-05 (inactive)	0.00664 (inactive)	12.9% (inactive)	13.2% (inactive)
CCCSc1nnc(N2C(=O)CC(c3ccsc3)C3=C2CCCC3=O)s1 (configuration not stated)	640	-5.3% (inactive)	24.3% (inactive)	90.4	-39.5% (inactive)	102	-0.558 (inactive)	-3.6e-05 (inactive)	0.00697 (inactive)	5.11% (inactive)	26.4% (inactive)
COc1cccc(C2=NOC(C(=O)N3CCN(c4ccccc4)CC3)C2)c1OC (configuration not stated)	471	15% (inactive)	6.5% (inactive)	113	8% (inactive)	99.4	-0.536 (inactive)	-8.8e-06 (inactive)	0.00606 (inactive)	19% (inactive)	6.35% (inactive)
CN(C)S(=O)(=O)c1cccc(C(=O)Nc2cccnc2)c1	294	10.1% (inactive)	0% (inactive)	103	-79.6% (inactive)	128	-0.407 (inactive)	-5.9e-05 (inactive)	0.00527 (inactive)	16.5% (inactive)	10.8% (inactive)
Cc1ccccc1-n1c(=O)cc(N2CCN(C(=O)c3ccco3)CC2)[nH]c1=O	543	12.5% (inactive)	6.9% (inactive)	116	-8.4% (inactive)	99.7	-0.598 (inactive)	1.7e-05 (inactive)	0.00562 (inactive)	13.5% (inactive)	12.4% (inactive)
CCCOc1ccc(NC2=CC(=O)CC(C)(C)C2)cc1	342	3.8% (inactive)	-7.1% (inactive)	119	-89.3% (inactive)	117	-0.405 (inactive)	-4.9e-05 (inactive)	0.00457 (inactive)	-1.23% (inactive)	-12.8% (inactive)

From PubChem BioAssay
